Data from PubChem BioAssay AID652154 (Broad Institute, 2013).
Hit rate of the full screen: of about 360,000 compounds, about 4,200 (1.2%) were called active.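 Rule for the calls: active = mean replicate inhibition at least 60% with every replicate also reaching 60%; inconclusive = only one of the two criteria is met; inactive = mean below 60% and not all replicates reaching 60%.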 The entries come from a sample that favours actives as a whole.

Assay: PAX8 transcriptional activity inhibition in RMG-I – RMG-I cells, luciferase, single concentration, primary screen (AID 652154);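 note: luciferase light reporting Pax8 driven TPO promoter activity; plate controls were median of neutral control wells for no effect and mitoxantrone controls for full effect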
Conditions: RMG-I TPO-luciferase reporter, SteadyGlo, 24 h; at 12.6 µM; active compounds read high

SMILES | inhibition
O=C(C[C@@H]1C[C@@H]2c3cc(NC(=O)NC4CCCC4)ccc3O[C@@H]2[C@@H](CO)O1)NCc1ccccc1 | -4.64% (inactive)
COc1cccc(C#Cc2ccc([C@H]3[C@@H](CO)N(C(=O)c4ccccn4)[C@H]3C#N)cc2)c1 | 92.4% (active)
C[C@@H]1CCCCO[C@H](CN(C)S(=O)(=O)c2ccc(F)cc2)[C@H](C)CN([C@@H](C)CO)C(=O)c2cc(NS(=O)(=O)c3ccccc3)ccc2O1 | 3.05% (inactive)
Cc1cccc(C)c1NC(=O)CCS(=O)(=O)c1cccc2nsnc12 | 15.3% (inactive)
C=C(C)Cn1c(N2CCCC2)nc2c1c(=O)[nH]c(=O)n2C | -3.4% (inactive)
COCC(=O)Nc1ccc2c(c1)OC[C@@H](C)N(C(=O)CC1CC1)C[C@@H](C)[C@@H](OC)CN(C)C2=O | -0.715% (inactive)
CN(C)CC(=O)Nc1ccc2c(c1)[C@H]1C[C@@H](CC(=O)NCc3ccccn3)O[C@@H](CO)[C@H]1O2 | -17.3% (inactive)
O=C(N/N=C/c1ccccc1O)/C(=C/c1ccccc1)CCO | 8.09% (inactive)
O=C(NCc1nnnn1-c1ccc(Cl)cc1)c1ccc2c(c1)OCO2 | 2.39% (inactive)
CS(=O)(=O)N1CCc2cc(C(=O)Nc3ccccc3)ccc21 | -94% (inactive)
C[C@H](CO)N1C[C@H](C)[C@@H](CN(C)C)Oc2ccc(N(C)C)cc2C1=O | -23.1% (inactive)
COc1ccc(S(=O)(=O)N2CCCCN3[C@@H](CO)[C@@H](c4ccc(C#CCC(C)C)cc4)[C@@H]3C2)cc1 | 46.7% (inactive)
C[C@@H]1CCCCO[C@H](CN(C)C(=O)NC2CCCCC2)[C@H](C)CN([C@H](C)CO)C(=O)c2cc(NS(=O)(=O)c3ccc(Cl)cc3)ccc2O1 | 53.7% (inactive)
COc1cccc(-c2ccc3c(c2)[C@@H]2[C@@H](CCN2S(=O)(=O)C2=NC(C)C=N2)[C@@H](CO)N3C)c1 (stereo partly drawn) | 19.4% (inactive)
C[C@@H]1CN([C@H](C)CO)C(=O)c2cccc(NC(=O)c3nc4ccccc4s3)c2O[C@@H]1CN(C)C | -13.2% (inactive)
Cc1onc(C(=O)NN)c1C(=O)N1CCN(C(c2ccccc2)c2ccccc2)CC1 | 17.8% (inactive)
CO[C@@H]1CN(C)C(=O)c2cc(NC(=O)c3cnccn3)ccc2OC[C@@H](C)N(CC2CC2)C[C@H]1C | 6.97% (inactive)
C/C=C/c1ccc([C@@H]2[C@H](CO)N(C(C)=O)[C@H]2CN(CC)C(=O)CN(C)C)cc1 | 9.68% (inactive)
COc1ccc(S(=O)(=O)Nc2ccc3c(c2)CC(=O)N([C@H](C)CO)C[C@H](C)[C@H](CN(C)Cc2ccc(C(F)(F)F)cc2)O3)cc1 | 7.06% (inactive)
C[C@@H]1CN([C@H](C)CO)C(=O)c2cc(NS(=O)(=O)c3cccs3)ccc2O[C@@H](C)CCCCO[C@@H]1CN(C)S(=O)(=O)c1ccc(Cl)cc1 | 32.3% (inactive)
C[C@@H]1CN([C@H](C)CO)C(=O)c2cc(NC(=O)Nc3ccccc3)ccc2O[C@@H](C)CCCCO[C@H]1CN(C)Cc1ccc(C(F)(F)F)cc1 | 77.3% (active)

SMILES | inhibition
Cc1cccc2sc(N(CCCN(C)C)C(=O)CCS(=O)(=O)c3ccccc3)nc12 | 95.4% (active)
COCC(=O)Nc1ccc2c(c1)C(=O)N(C)C[C@H](OC)[C@@H](C)CN(CC1CC1)[C@@H](C)CO2 | -3.11% (inactive)
CN(C(=O)CCN1C(=O)/C(=C/c2ccccc2F)SC1=S)C1CCS(=O)(=O)C1 (stereo not drawn) | 74.1% (active)
COc1cccc(CN(C)C[C@H]2OCc3ccccc3-c3c(n(C)c4ccccc34)C(=O)N([C@@H](C)CO)C[C@@H]2C)c1 | 11% (inactive)
O=S(=O)([N-]c1nc2ccccc2nc1-[n+]1ccc(Cc2ccccc2)cc1)c1ccc(Br)s1 | 70.9% (active)
COc1ccc(-c2nc3ccc(Br)cn3c2Cc2ccc(C)cc2)cc1OC | -53.2% (inactive)
CC[C@H](C)[C@H]1CNC(=O)C(=O)N1CC1CCN(CCc2ccc(OC)c(OC)c2)CC1 | 5.58% (inactive)
C[C@H](CO)N1C[C@H](C)[C@H](CN(C)CC2CC2)Oc2ccc(NC(=O)c3ccncc3)cc2C1=O | -14.7% (inactive)
Cc1cc(C(=O)NCCc2ccc(Cl)cc2)c(C)o1 | -114% (inactive)
NC1=CC(=O)C(=O)c2cccnc21 | 117% (active)
C[C@@H]1CCCCO[C@H](CN(C)S(=O)(=O)c2ccccc2)[C@@H](C)CN([C@@H](C)CO)C(=O)c2cc(NS(=O)(=O)c3ccccc3)ccc2O1 | 0.573% (inactive)
C[C@@H]1CCCCO[C@@H](CN(C)Cc2ccc(Cl)c(Cl)c2)[C@H](C)CN([C@H](C)CO)C(=O)c2cc(NC(=O)Nc3ccc(F)cc3)ccc2O1 | 102% (active)
C[C@@H]1CN([C@@H](C)CO)C(=O)c2cc(NC(=O)CCCN(C)C)ccc2O[C@H]1CN(C)Cc1ccccc1 | -7.53% (inactive)
COc1cccc2c1C(=O)c1c(O)c3c(c(O)c1C2=O)CC(O)(C(C)=NNC(=O)c1ccc(Cl)c(Cl)c1)CC3OC1CC(N)C(O)C(C)O1 (stereo not drawn) | 107% (active)
Cc1ccc(C)c(N2CCN(C(=O)CCCn3c(=O)c4cccn4c4cccnc43)CC2)c1 | 13.6% (inactive)
CC=Cc1ccc2n(c1=O)C[C@@H]1[C@@H](CO)[C@H](C(=O)NCC(F)(F)F)N(CCc3ccccc3)[C@H]21 (mixture of isomers) | 5.7% (inactive)
O=C(c1ccc(F)cc1)N1CC(=O)N2[C@@H](CO)[C@@H](c3ccc(C#Cc4ccc(F)cc4)cc3)[C@@H]2C1 | 87.7% (active)
COc1ccc(CN(C)C[C@@H]2OCCCC[C@@H](C)Oc3ccc(NC(=O)Nc4ccc(OC)cc4)cc3C(=O)N([C@@H](C)CO)C[C@@H]2C)cc1 | -12.3% (inactive)
COc1ccc(C#Cc2ccc([C@@H]3[C@H](CO)N4C(=O)CN(C(C)=O)C[C@@H]34)cc2)cc1 | -10.2% (inactive)
C[C@@H]1CN([C@H](C)CO)C(=O)c2cc(C#Cc3cccnc3)cnc2O[C@@H]1CN(C)Cc1ccc(F)cc1 | -16.3% (inactive)
CCCc1cn(CC[C@@H]2CC[C@@H](NC(=O)C3CC3)[C@H](CO)O2)nn1 | -17.8% (inactive)

SMILES | inhibition
COc1ccc(C(=O)NNC(=O)c2cc(C)[nH]n2)cc1 | -12.8% (inactive)
CCCCC(=O)NC(c1ccc(OC)c(OC)c1)c1ccc2cccnc2c1O (stereo not drawn) | 78.7% (active)
CCNC(=O)[C@H]1[C@H](CO)[C@H]2Cn3c(ccc(-c4ccc(OC)cc4)c3=O)[C@H]2N1Cc1ccccc1 | 21.7% (inactive)
Cc1ccc(Oc2cc(NC(=O)CCCn3nc(C)c([N+](=O)[O-])c3C)cc([N+](=O)[O-])c2)cc1 | 84.6% (active)
Cn1c(=O)n(C)c2cc(C(=O)Nc3ccc(Br)cc3)ccc21 | -6.12% (inactive)
O=C(N[C@@H]1CC[C@@H](CCNS(=O)(=O)c2ccccc2Cl)O[C@@H]1CO)c1ccccc1 | -1.25% (inactive)
Cc1onc(NC(=O)c2ccc([N+](=O)[O-])o2)c1Br | 12.3% (inactive)
COc1ccccc1CNC(=O)C[C@H]1CC[C@@H](NC(=O)CN(C)C)[C@@H](CO)O1 | -11.2% (inactive)
CC(=O)Nc1c2c(nn1-c1cccc(C)c1)CSC2 | 13.4% (inactive)
Cc1ccc(S(=O)(=O)Nc2ccc3c(c2)C(=O)N([C@@H](C)CO)C[C@@H](C)[C@@H](CN(C)Cc2ccc(C(F)(F)F)cc2)OCCCC[C@@H](C)O3)cc1 | 105% (active)
CC1=C(C(=O)OC2CCCCC2)C(c2ccccc2F)NC(=O)N1 (stereo not drawn) | 23.9% (inactive)
COc1ccc(-c2cc(C(=O)NCCCN3CCCC3=O)c3ccccc3n2)cc1OC | 2.26% (inactive)
C[C@H](CO)N1C[C@H](C)[C@@H](CN(C)S(=O)(=O)c2cccc(F)c2)Oc2cc(C#CCN(C)C)ccc2S1(=O)=O | 14.6% (inactive)
CCNC(=O)Nc1ccc2c(c1)C(=O)N(C)[C@H]1CC[C@@H](CC(=O)N[C@H](C)c3ccccc3)O[C@@H]1CO2 | -19% (inactive)
Brc1ccc(COCCc2cn(Cc3ccccc3)c3ccccc23)cc1 | -11.9% (inactive)
Cc1ccc(S(=O)(=O)Nc2ccc3c(c2)C(=O)N([C@H](C)CO)C[C@@H](C)[C@H](CN(C)S(=O)(=O)c2ccc(C)cc2)OCCCC[C@@H](C)O3)cc1 | 71.3% (active)
O=C1NC(c2cc3c(cc2Cl)OCO3)Oc2ccccc21 (stereo not drawn) | -6.52% (inactive)
O=C(NC1CCCCC1)N[C@H]1CC[C@H](CCNS(=O)(=O)c2ccc(F)cc2)O[C@H]1CO | 1.61% (inactive)
CC(C)NC(=O)N1C[C@H]2[C@@H](c3ccccc31)[C@H](CO)N2C(=O)c1ccccc1F | -9.19% (inactive)
